High-throughput results: PubChem, National Center for Advancing Translational Sciences (NCATS)
Pol kappa inh: inhibitors of human DNA polymerase kappa; purified Pol kappa, fluorescent DNA synthesis assay, 10 min; Potency, µM (titrated, usually from 107 µM), for inactives: at the highest dose activity, negative = inhibition, hits mostly inhibitors; hit rate 0.53% among 400,000; further: potency means the concentration at half of the fitted maximal effect; on the % scale 0 is the no-effect control and ±100 the full control effect
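Inhibition of 10 nM Pol kappa is measured by a fluorescent read-out at 0 and 10 min following addition of 50 nM substrate (final), with a 15-min room-temperature compound preincubation.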
Pol eta inh: blocks human DNA polymerase eta activity; Q9Y253; recombinant Pol eta, fluorescent DNA replication assay; Potency, µM (doses to about 114 µM), for the others: at the highest dose activity change, negative = inhibition, most hits filed as inhibitors; hit rate 1.2% among 390,000; further: potency means the concentration at half of the fitted maximal effect; on the % scale 0 is the no-effect control and ±100 the full control effect
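Fluorescent replication assay: 50 nM final substrate added after a 15 min room-temperature compound preincubation with 10 nM enzyme. Signal taken at 0 min and again at 10 min.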
Pol beta inh: DNA polymerase beta (human) inhibition; Potency, µM (titrated, usually from 114 µM), inactives show top-dose activity change, negative = inhibition, hits mostly inhibitors; Pol beta primer extension/strand displacement, fluorescence kinetic; P06746; AID 485314; hit rate 1.3% among 340,000; further: potency means the concentration at half of the fitted maximal effect; on the % scale 0 is the no-effect control and ±100 the full control effect
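Pol beta (10 nM) and compounds were preincubated 15 min at room temperature, then 50 nM substrate (final) started primer extension/strand displacement. Reads were taken at 0 and 10 min; concentration-response data were fitted to a four-parameter Hill equation.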
PI5P4K alpha inh: PI5P4K alpha (human) kinase inhibition; P48426; PI5P4Kalpha enzyme, ADP-Glo luminescence, 60 min; stronger effect = lower value; max response, %; hit rate 1.2% among 330,000; active means max response of -50% or lower; inconclusive means between -30% and -50%; inactive means -30% or higher; further: value at the top dose of about 77 µM; on the % scale 0 is the no-effect control and ±100 the full control effect
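Controls without substrate or without enzyme flank wells where PI5P4Kalpha converts substrate using 5 microM ATP (final). Incubation lasts 60 minutes at room temperature; ADP formed is read by ADP-Glo luminescence.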
WRN inhibitor: inhibitors of human WRN helicase | hit rate 0.46% among 360,000 | AID 651768 | Potency, µM (top dose mostly 114 µM), without a hit: at the highest dose activity change, negative = inhibition, most hits filed as inhibitors | WRN helicase unwinding, fluorescent forked duplex, kinetic; further: potency means the concentration at half of the fitted maximal effect; on the % scale 0 is the no-effect control and ±100 the full control effect; nearly all actives have a fitted effect of over 55% in size
Target sequence (Q14191 whole entry, looked up): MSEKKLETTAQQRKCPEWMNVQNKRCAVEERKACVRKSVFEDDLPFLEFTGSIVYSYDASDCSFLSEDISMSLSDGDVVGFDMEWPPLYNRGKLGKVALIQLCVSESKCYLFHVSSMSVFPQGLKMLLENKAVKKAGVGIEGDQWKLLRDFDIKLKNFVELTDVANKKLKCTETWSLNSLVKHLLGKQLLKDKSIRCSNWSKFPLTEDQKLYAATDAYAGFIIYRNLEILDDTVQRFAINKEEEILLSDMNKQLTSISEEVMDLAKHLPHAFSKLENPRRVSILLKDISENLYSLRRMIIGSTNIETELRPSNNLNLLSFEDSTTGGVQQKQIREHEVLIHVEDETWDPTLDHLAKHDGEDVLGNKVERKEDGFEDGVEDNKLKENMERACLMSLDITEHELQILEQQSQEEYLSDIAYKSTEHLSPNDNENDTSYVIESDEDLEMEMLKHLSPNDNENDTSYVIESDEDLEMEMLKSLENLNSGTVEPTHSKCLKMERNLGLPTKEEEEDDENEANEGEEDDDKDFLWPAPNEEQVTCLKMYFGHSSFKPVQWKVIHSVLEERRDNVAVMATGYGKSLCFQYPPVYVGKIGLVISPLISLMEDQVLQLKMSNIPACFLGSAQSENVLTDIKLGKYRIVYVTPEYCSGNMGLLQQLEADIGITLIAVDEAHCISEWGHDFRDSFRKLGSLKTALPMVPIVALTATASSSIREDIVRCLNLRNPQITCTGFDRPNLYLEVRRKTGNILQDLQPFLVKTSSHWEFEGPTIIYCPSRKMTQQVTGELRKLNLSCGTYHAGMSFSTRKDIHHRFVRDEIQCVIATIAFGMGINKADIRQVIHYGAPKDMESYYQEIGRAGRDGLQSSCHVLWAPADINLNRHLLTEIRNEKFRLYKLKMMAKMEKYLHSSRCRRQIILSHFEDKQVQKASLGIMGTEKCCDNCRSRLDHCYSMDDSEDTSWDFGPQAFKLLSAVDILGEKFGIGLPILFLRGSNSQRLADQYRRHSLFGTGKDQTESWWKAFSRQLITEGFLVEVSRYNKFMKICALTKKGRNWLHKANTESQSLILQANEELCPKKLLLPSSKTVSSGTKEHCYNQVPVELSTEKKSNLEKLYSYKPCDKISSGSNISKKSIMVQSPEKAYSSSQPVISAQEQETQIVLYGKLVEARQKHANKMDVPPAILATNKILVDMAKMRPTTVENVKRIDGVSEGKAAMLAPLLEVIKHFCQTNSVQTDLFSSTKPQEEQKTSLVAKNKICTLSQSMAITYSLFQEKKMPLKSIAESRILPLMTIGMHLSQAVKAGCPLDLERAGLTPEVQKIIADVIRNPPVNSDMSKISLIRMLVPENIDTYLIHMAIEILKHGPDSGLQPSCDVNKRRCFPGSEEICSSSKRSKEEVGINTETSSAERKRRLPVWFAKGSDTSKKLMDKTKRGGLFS
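Primary qHTS, 1536-well format. 20 nM WRN + compound, 15 min RT; start with 100 nM forked fluorophore/quencher duplex, 2 mM ATP (final); kinetic read ex 525/em 598 nm.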
Pol iota inh: inhibitors of human DNA polymerase iota | Q9UNA4 | Potency, µM (top dose mostly 115 µM), inactives show top-dose activity, negative = inhibition, usual class: inhibitors | hit rate 1% among 390,000 | Pol iota fluorescent replication assay, 10 min; further: potency means the concentration at half of the fitted maximal effect
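Pol iota at 10 nM preincubated 15 min with compounds at room temperature; reaction started with fluorescent substrate, 50 nM final. Fluorescence read kinetically at 0 and 10 min; buffer-only wells as negative control.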
Starred values were filed as active, the others as inactive; u = inconclusive; x = no result given; ! = a repeat was not active; [ ] = another dose, or the depositor's remark. An excerpt weighted towards active compounds, which were near 2.8% of everything screened. Unless noted, the call rests on the fitted dose curve; in most records, active means well fitted curve in the direction sought with a large enough effect; inconclusive means small, poorly fitted or top-dose-only effect, or another doubt; inactive means no such curve, though single readings can be large; an effect the other way counts as inactive or inconclusive.

SMILES	Pol kappa inh	Pol eta inh	Pol beta inh	PI5P4K alpha inh	WRN inhibitor	Pol iota inh
O=C(COc1ccc2ccccc2c1)NNC(=O)c1ccc([N+](=O)[O-])cc1	-20%	79µM*	8.9µM*	-9	-17%	u
O=C(CNC(=O)c1ccc(-c2ccccc2)cc1)OCc1ccc(Br)cc1	-2%	22µM*	1%	3	-5%[57.1 µM]	110%
COc1ccc(-n2c(O)c(/C=N/NS(=O)(=O)c3cc(C)ccc3C)c3ccccc3c2=O)cc1OC	u	u	u	-20	79µM*	u
O=c1c(C(c2ccccc2)c2c(O)sc3ccccc3c2=O)c(O)sc2ccccc12	-2%	-13%	32µM*	x	-1%[57.1 µM]	21%
O=C(N/N=C/c1ccc(OC(=O)c2ccccc2)cc1)c1cccnc1	-33%	u	50µM*	-10	56µM*	u
COc1cccc(OCC(=O)NCCS(=O)(=O)N2CCN(c3ccccc3F)CC2)c1	-11%[60.1 µM]	-15%	26%	x	x	13%
CCN=c1scc(C)n1/N=C/c1cc(Br)c(O)c(Br)c1	-24%	u	u	u	-5%[11.6 µM]	-3%
CCC(CC)C(=O)Nc1cccc(C(=O)NCc2ccco2)c1	u	u	3.2µM*	x	-19%[57.1 µM]	40µM*
CCN1CCN(Cc2ccc(NC(=O)c3ccc(C)c(NC(=O)C(=O)c4c[nH]c5ccccc45)c3)cc2C(F)(F)F)CC1	-6%	-14%	6%	-77*!	-2%	u
CCc1ccc(Nc2n[n+](-c3ccccc3)c(-c3c(Cl)cccc3Cl)s2)cc1	-2%	-7%	13%	-80*	-7%	-19%
NS(=O)(=O)Nc1c(Br)cc(Br)c2cccnc12	-4%	x	x	x	x	25µM*
COc1ccc(C=C(C#N)C(=O)c2ccccc2)cc1	x	x	x	-1	-12%	x
Cc1ccc(C2CC(=O)Oc3cc4c(cc32)OCO4)cc1 (centres undefined)	45µM*	x	x	x	x	x
O=C(C[N+]1(CCc2ccccc2)CCOCC1)c1ccccc1	7%	x	x	x	x	12%
O=C(Nc1ccc(-n2nncc2-c2ccco2)cc1)c1cccc(F)c1	-17%	-7%	-2%	x	-11%	u
Cc1cc(C(=O)COc2ccc3ccc(=O)oc3c2)c(C)n1Cc1cccs1	-19%	-18%	50µM*	-25	-8%	-47%
Cn1c(=O)n(Cc2ccccc2Cl)c2ccccc21	3%	1%	-15%	-19	0%	40%
O=C(COc1ccc(/C=N/NC(=O)c2cccnc2)cc1)Nc1ccccc1	-1%	u	32µM*	-3	-26%	49%
Cc1ccc(S(=O)(=O)Nc2cc(=O)[nH]c(SCC(=O)Nc3cccc(C)c3)n2)cc1	u	1%	-2%	-12	-24%	50µM*
COc1ccc(NC(=O)Cn2nnc3sc4c(c3c2=O)CCCC4)cc1	-21%	-2%	-26%	x	x	-5%
CC(C)(C)NC(=O)C(c1cc2ccccc2o1)n1c(=O)c(-c2ccco2)nc2ccccc21 (centres undefined)	x	x	x	-58*	-9%	x
COc1cccc(C2SCC(=O)N2c2ccc(Cl)cc2)c1OC (centres undefined)	-8%	-5%	0%	-5	2%	79%
Cc1ccc2nc(/C(C#N)=C/c3ccc(O)c(O)c3)[nH]c2c1	u	u	u	-69*	45µM*	u
Cc1sc2nc(SCC(=O)Nc3c(C)n(C)n(-c4ccccc4)c3=O)n(C)c(=O)c2c1C	-27%	u	20µM*	x	-15%	u
O=C(c1cc(-c2cccc(Br)c2)nc2ccccc12)N1CCCC1	-24%	-17%	22µM*	-16	-14%	u
SMILES	Pol kappa inh	Pol eta inh	Pol beta inh	PI5P4K alpha inh	WRN inhibitor	Pol iota inh
Cc1ccc(NC(=O)c2sc3nc4c(cc3c2N)CN(Cc2ccccc2)CC4)cc1	-12%	-3%	25%	x	x	46%
Cc1ccc(C(=O)CSc2nnc(-c3ccccc3)n2-c2ccccc2)cc1	8%	-7%	3%	x	x	27%
Clc1ccc(-c2nnc(-c3ccc(Br)cc3)c(N3CCSCC3)n2)cc1	-3%	-18%	1%	x	2%	20%
COc1ccc(-c2nnc3c4ccccc4c(-c4ccccc4)nn23)cc1	-1%	-18%	3%	x	x	18%
CCCCCCCC#Cc1ccccc1/C=N/S(=O)c1ccc(C)cc1 (centres undefined)	-25%	-9%	2%	-100*	-4%	41%
Cc1ccc2nc3sc(C(=O)NCc4ccco4)c(N)c3cc2c1	-6%	u	u	-9	-15%	6%
CC(=O)c1cccc(NC(=O)CSc2ccc(-c3ccc4c(c3)OCO4)nn2)c1	-2%	3%	-2%	-6	-2%	-1%
CSc1ccc(CCNC(=O)C2CCCN(S(=O)(=O)N(C)c3ccc(F)cc3)C2)cc1 (centres undefined)	-5%	-14%	-21%	x	x	26%
CCCc1nc2sc3c(c2c(=O)[nH]1)CCCC3	-15%	-18%	4%	-9	10%	113%
COc1ccc(Cc2nc3ccc(C(=O)NCc4cc(Br)ccc4OC)cc3o2)cc1	-13%[60.1 µM]	-21%	-2%	x	x	2%
COc1cc(/C=C2/SC(=Nc3ccc(O)cc3)NC2=O)ccc1O	u	32µM*	20µM*	-90*	50µM*	u
O=C(Nc1ccc(S(=O)(=O)NC2=NCCCCC2)cc1)C1COc2ccccc2O1 (centres undefined)	-9%	-9%	-28%	5	-3%	9%
COc1ccc(NC(=O)CSc2ncccc2C(=O)O)cc1OC	-8%[60.1 µM]	-20%	15%	x	x	u
O=C(O)c1cc(N/N=C/c2ccc(-c3ccccc3)cc2)ccc1Cl	-2%	u	89µM*	u	-21%	-6%
CSC1=NS(=O)(=O)c2c(C)nn(C)c2S1	0%	-11%	25%	-76*	3%	-10%
O=C(CCNS(=O)(=O)c1ccc(Br)cc1)NCCc1ccccc1	1%	-7%	60%	3	0%	12%
Cc1c(OCC(=O)N[C@H](C(=O)O)c2ccccc2)ccc2c3c(c(=O)oc12)CCCC3	u	56µM*	u	-10	-6%[11.6 µM]	u
Cc1c(Cc2ccccc2)c(=O)oc2c(C)c(OCC(=O)N[C@@H](Cc3ccccc3)C(=O)O)ccc12	-18%	50µM*	50µM*	-12	-11%[11.6 µM]	-10%
